Screening data: PubChem, National Center for Advancing Translational Sciences (NCATS)
Shown are actives, neighbours in structure and some others; about 4.2% of the full set was active somewhere.
PLK1 PBD inh = PLK1 (human) polo-box domain binding inhibition; Plk1 PBD binding of FITC phosphopeptide, fluorescence polarization; Potency, µM, usual class: inhibitors; 2.8% of 360,000 active; AID 720504; further: series mostly up to about 57 µM; nearly all actives have a fitted effect of over 65% in size
VDR inhibitor = inhibitors of human vitamin D receptor; P11473; VDR-SRC2-3 peptide fluorescence polarization, 2 h; Potency, µM, most hits filed as inhibitors; 0.93% of 400,000 active; AID 504847
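VDR–SRC2-3 interaction, FP format. Cmpds 23 nl via pintool, brief spin, 2 h ambient incubation.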
ALOX12 inh = blocks human arachidonate 12S-lipoxygenase; P18054; purified 12hLO, xylenol orange hydroperoxide absorbance; Potency, µM (series often up to 108 µM), usual class: inhibitors; 1.1% of 580,000 active
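Purified human 12hLO at 150 nM in 25 mM Hepes, 0.01% Triton X-100, pH 7.0, preincubated 15 min at room temperature with compound. Reaction started with 40 uM arachidonic acid, 30 min at room temperature. Hydroperoxide measured by Fe-xylenol orange, 573/405 nm absorbance ratio.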
Sfp PPTase inh = inhibitors of Bacillus subtilis Sfp phosphopantetheinyl transferase. 3.5% of 310,000 active. Q9F4F7. Potency, µM, actives largely listed as inhibitors. AID 1490. Biochemical Sfp PPTase activity, qHTS;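 further: the enzyme is Sfp with the accession as filed and its product quenches rhodamine fluorescence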
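Sfp 15 nM + cpd, 15 min RT; start w/ rhodamine-CoA 5 uM, BHQ-2-YbbR 12.5 uM (final); 50 mM Hepes pH 7.6, 10 mM MgCl2, 0.01% NP-40, 0.01% BSA; read 525/598 nm at 0 and 30 min.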
Each line names hits and unclear results; the compound was inactive in the other large screens. The call rests on the fitted dose curve; in most records, active means well fitted curve in the direction sought with a large enough effect; inconclusive means small, poorly fitted or top-dose-only effect, or another doubt; inactive means no such curve, though single readings can be large; an effect the other way counts as inactive or inconclusive.

CC(CCc1ccco1)NC(=O)Cn1ncc2c1-c1ccccc1OC2 (centres undefined)	Sfp PPTase inh 50.1µM
COc1ccc(C2CC(c3ccccc3Br)=NN2c2ccc(S(N)(=O)=O)cc2)cc1 (centres undefined)	none (no result: Sfp PPTase inh)
O=C(NNS(=O)(=O)c1ccccc1)c1cccc(F)c1	Sfp PPTase inh 35µM
c1ccc(-c2nc(NCc3ccco3)c3oc4ccccc4c3n2)cc1	ALOX12 inh 7.1µM, Sfp PPTase inh inconclusive
Cc1ccc(NC(=O)CSc2nc(O)cc(=O)n2-c2ccc(C)cc2)cc1	ALOX12 inh 2.24µM
CC(=O)c1cc(O)c2ccccc2c1O	PLK1 PBD inh 5.32µM, VDR inhibitor 31.6µM, ALOX12 inh 1.58µM, Sfp PPTase inh 44.7µM
O=C(NCCc1ccncc1)c1ccc(F)cc1	none (no result: PLK1 PBD inh, VDR inhibitor, Sfp PPTase inh)
CCc1noc(C)c1C(=O)OCC(=O)NCCc1ccc(OC)cc1	none (no result: Sfp PPTase inh)
Cc1ccc([N+](=O)[O-])cc1NC(=O)CN(C1CCCCC1)S(=O)(=O)c1ccc(Cl)cc1	none
N#C/C(=C\c1cccs1)C(=O)NCC1CCCO1 (centres undefined)	none
O=C(CSc1nnc(-c2cccnc2)n1C1CC1)c1cc2cc(Cl)ccc2o1	ALOX12 inh 25.1µM (no result: PLK1 PBD inh, VDR inhibitor, Sfp PPTase inh)
Cc1ccc2cc(CN(Cc3nnnn3C3CCCCC3)CC3CCCO3)c(=O)[nH]c2c1 (centres undefined)	ALOX12 inh inconclusive
Cc1ccc(SCC(=O)NC(C)(C#N)C2CC2)c(C)c1 (centres undefined)	ALOX12 inh 35.5µM (no result: PLK1 PBD inh, VDR inhibitor, Sfp PPTase inh)
Cc1c(Cl)cccc1N1CC(C)(C)C1=O	PLK1 PBD inh 27µM
COc1ccc(Cl)cc1N(CC(=O)N1CCCC1)S(=O)(=O)c1ccc(C)cc1	none
CCN1C(=O)[C@H]2[C@@H](c3ccc(-c4ccc(Cl)c(Cl)c4)cc3)N[C@@](C)(C(=O)OC)[C@H]2C1=O	ALOX12 inh 40µM (no result: Sfp PPTase inh)
CCNC(=O)NC(=O)C(C)OC(=O)c1cc(-c2ccco2)nc2ccccc12 (centres undefined)	ALOX12 inh 13µM (no result: PLK1 PBD inh, VDR inhibitor, Sfp PPTase inh)
C/C(=N\NC(=O)CSc1ncccn1)c1ccc2c(c1)OCCO2	none (no result: ALOX12 inh)
c1ccc(Nc2scc(-c3ccccc3)[n+]2Cc2ccco2)cc1	ALOX12 inh inconclusive, Sfp PPTase inh 20µM
CN(C)S(=O)(=O)c1ccc(C(=O)NCC[N+]2(C)CCCCCC2)o1	ALOX12 inh inconclusive
O=C(CN(c1ccccc1Cl)S(=O)(=O)c1ccccc1)N/N=C/c1ccccc1C(=O)O	none
FC(F)(F)c1cccc(Nc2c3c(nc4ccc(Cl)cc24)CCC3)c1	none (no result: PLK1 PBD inh, Sfp PPTase inh)
Cc1ccc(C2C3=C(CCCC3=O)Nc3[nH]c(=S)[nH]c(=O)c32)cc1 (centres undefined)	PLK1 PBD inh inconclusive, VDR inhibitor 89.1µM, ALOX12 inh inconclusive, Sfp PPTase inh 7.94µM
CCOC(=O)c1nnc(-c2ccccc2)nc1NCc1ccc(Cl)cc1	Sfp PPTase inh 50.1µM
O=C(CNS(=O)(=O)c1ccc(F)c(Cl)c1)N1CCCC1	none
Cc1ccccc1CNC(=O)C1CCC(=O)N(CC2CCCCC2)C1 (centres undefined)	none
O=c1c2cc(NC(=S)N3CCC(N4CCCCC4)CC3)ccc2nc2n1CCCCC2	Sfp PPTase inh 79.4µM
O=C(Nc1ccccc1)c1ccccc1NC(=O)c1ccccc1[N+](=O)[O-]	none (no result: Sfp PPTase inh)
COc1ccc(-n2c(SCC(=O)c3ccc[nH]3)nnc2-c2ccccc2)cc1	none
O=S(=O)(c1ccccc1)N1N=C(c2cccs2)CC1c1cccc(O)c1 (centres undefined)	none
CC1CCC/C(=N/Nc2nc3ccccc3s2)C1 (centres undefined)	PLK1 PBD inh 30µM, ALOX12 inh inconclusive, Sfp PPTase inh inconclusive
CC(C)C(=O)Nc1cccc(NC(=O)c2cccc(F)c2)c1	none
CC(=O)Nc1ccc(SC[C@H](Cc2ccccc2)N2CC[C@@H](C(C)(C)C)CCC2=O)cc1	PLK1 PBD inh 9.47µM, VDR inhibitor inconclusive (no result: Sfp PPTase inh)
C[C@@H](C(=O)Nc1ccccc1N1CCOCC1)N1C(=O)C2CC=CCC2C1=O (some centres undefined)	none
Cc1ccc(-c2nc3c(c(=O)[nH]c(=O)n3Cc3ccccc3)n2Cc2ccccc2)o1	ALOX12 inh inconclusive, Sfp PPTase inh 13µM
O=[N+]([O-])c1ccccc1C(=Nc1ccccc1)c1c(O)cc(O)cc1O	ALOX12 inh 45µM (no result: VDR inhibitor, Sfp PPTase inh)
